M1 PAM: human M1 muscarinic receptor positive allosteric modulators, primary screen, CHO-K1 cells, Fluo-8 calcium fluorescence, 1536-well; CHO-K1 hM1, ACh EC20; 0% = ACh EC20, 100% = maximal ACh; actives 0.088% (n = 360,000); Muscarinic acetylcholine receptor M1 (Homo sapiens), P11229; AID 588819, 2011; activation, % at 3 µM; in the data active = activation above about 19%, passing the limit was not always enough
Target sequence (P11229 whole entry, looked up): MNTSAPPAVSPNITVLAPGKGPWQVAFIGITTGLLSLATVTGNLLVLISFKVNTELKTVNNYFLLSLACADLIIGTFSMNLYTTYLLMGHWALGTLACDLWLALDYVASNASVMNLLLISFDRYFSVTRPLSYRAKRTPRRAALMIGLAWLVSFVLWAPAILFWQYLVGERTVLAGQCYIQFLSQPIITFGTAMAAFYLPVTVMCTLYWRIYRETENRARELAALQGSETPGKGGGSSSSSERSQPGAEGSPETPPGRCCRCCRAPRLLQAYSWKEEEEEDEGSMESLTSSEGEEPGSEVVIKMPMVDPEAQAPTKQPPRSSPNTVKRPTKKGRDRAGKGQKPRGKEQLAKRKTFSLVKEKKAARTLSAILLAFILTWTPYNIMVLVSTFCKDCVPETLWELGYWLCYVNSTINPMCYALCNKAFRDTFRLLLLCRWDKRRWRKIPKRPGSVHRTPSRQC
M1 PAM parental: nonselective calcium activators in parental CHO-K1 cells, primary screen, counter-screen for M1 PAM project, cell-based, Fluo-8 calcium fluorescence, full deck, 1536-well | ATP EC20; 0% at ATP EC20, 100% at ATP max | AID 602247, 2012 | activation, % at 3 µM | actives 0.02% (n = 360,000);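 active = activation above the run cutoff, the mean activation of all test compounds plus 3 SD, cut at about 40% in these data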;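 note: peak over basal fluorescence ratio in a 140 s read after ATP addition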
M1 ag: human M1 muscarinic receptor agonists, primary screen, Fluo-8 calcium fluorescence, CHO-K1 cells, HTS. Muscarinic acetylcholine receptor M1 (Homo sapiens), P11229. CHO-K1 hM1, agonist mode; 0% DMSO, 100% acetylcholine EC100. activation, % at 3 µM. actives 0.33% (n = 360,000);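 active = activation above the run's mean compound activation plus 3 SD, cut at about 16% in these data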;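 note: peak over basal fluorescence ratio within a 140 s kinetic read after compound addition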
CHRM1 antagonist: human M1 muscarinic receptor antagonists, primary screen, CHO-K1 cells, Fluo-8 calcium fluorescence, 1536-well | CHO-K1 hM1, ACh EC80 antagonist | inhibition, % at 3 µM | Muscarinic acetylcholine receptor M1 (Homo sapiens), P11229 | AID 588852, 2011 | actives 1.3% (n = 360,000);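 active = percent inhibition above its own plate's cutoff, namely the mean of that plate's compound wells plus 3 SD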;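 note: peak over basal fluorescence ratio during 140 s after agonist addition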
CHO-K1 Ca antag: M1 antagonist counterscreen hit in parental CHO-K1 cells; ATP-induced calcium, Fluo-8 fluorescence; inhibition, % at 3 µM; actives 0.6% (n = 360,000); AID 602250;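 active = inhibition above a per-plate cutoff, the plate's mean sample inhibition plus 3 SD, cut at about 24% in these data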
M1 ag parental: counter-screen for M1 agonists: effect in parental CHO-K1 cells. Fluo-8 calcium fluorescence; scaled to maximal ATP response, vehicle zero. activation, % at 3 µM. actives 0.48% (n = 360,000). AID 602248, 2012; in the data active = activation above about 15%;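 note: untransfected CHO-K1 host cells lacking M1 receptor as counterscreen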
Hits are given with their value; - = inactive; ! = not confirmed by another sample. Hits are enriched below; roughly 2.3% of the tested compounds scored in any of these assays.

SMILES	M1 PAM	M1 PAM parental	M1 ag	CHRM1 antagonist	CHO-K1 Ca antag	M1 ag parental
Cc1ccc(CN2CCC(c3cc(-c4cccs4)n[nH]3)CC2)cc1	-	-	-	31.3	-	-
COc1ccc(S(=O)(=O)NCC2CCCO2)c(Cl)c1Cl (stereo not drawn)	-	-	-	-	-	-
Cc1ccc(-c2nnn(CC(=O)N(CC(=O)NC3CCCCC3)c3cccc(F)c3)n2)o1	-	-	-	-	-	20.4
COc1ccccc1CNC(=O)CN(c1ccc(C)cc1)S(=O)(=O)c1c(C)n[nH]c1C	-	-	-	-	-	-
COc1ccccc1OC(C)C(=O)Nc1nc(-c2ccc(S(=O)(=O)N3CCOCC3)cc2)cs1 (stereo not drawn)	-	-	-	-	-	-
Oc1cc2c(cc1O)C1c3ccc(O)c(O)c3OCC1(O)C2 (stereo not drawn)	-	-	-	-	-	-
CCC(=O)N1CCC1(C)C(=O)Nc1ccc(C)c(C)c1 (stereo not drawn)	-	-	-	-	-	-
O=C(NNC(=O)c1ccccc1F)c1cccc(S(=O)(=O)N2CCc3ccccc32)c1	-	-	-	37.6	-	-
CC(=O)c1ccc(NC(=S)NCc2ccc(Cl)cc2Cl)cc1	-	-	-	-	-	16
O=C(CC[C@H]1O[C@@H](n2cnc3c(NC(=O)c4ccccc4)ncnc32)[C@H](O)[C@@H]1O)NCc1ccco1	-	-	-	-	-	-
OC(C#CCN1CCCC1)(c1ccccc1)c1ccccc1	-	-	-	100	-	-
CCCCn1c(N)c(N(CC)C(=O)c2cc3c(s2)CCCCC3)c(=O)[nH]c1=O	-	-	-	-	-	-
COc1cc(/C=C2\SC(=Nc3ccc(Cl)c(C(=O)O)c3)NC2=O)c(Br)c(Br)c1O	-	-	51	-	27	42
CCC(=O)N1CCN(c2ccccc2NC(=O)COc2ccccc2Cl)CC1	-	-	-	-	-	-
Cc1cc(C)c2oc(C(=O)N3CCN(C)CC3)cc(=O)c2c1	32	-	-	-	-	-
CCCCCOc1ccc(Br)cc1CSC(=N)N	-	-	-	24.1	24.2	-
O=C(NCc1ccc2c(c1)OCO2)C1CCCN(S(=O)(=O)c2cccnc2)C1 (stereo not drawn)	-	-	-	-	48	-
CCOC1=C2[C@@H](CN(S(=O)(=O)c3ccc(C)cc3)[C@H]2c2ccccc2Cl)[C@H]2C(=O)N(C(C)(C)C)C(=O)[C@H]2C1	-	-	-	-	27	-
CC(C)NCc1cc(Br)ccc1OCc1ccccc1	-	-	34.4	-	-	-
COCC(=O)NC1CC2CCCC(C1)N2Cc1ccccc1 (stereo not drawn)	-	-	-	-	-	-
COC1Cc2ccccc2N(C(N)=O)c2ccccc21 (stereo not drawn)	-	-	-	-	-	-
O=C1COc2ccc(C(=O)CSc3nnc(Cc4ccccc4)o3)cc2N1	-	-	-	-	-	-
CC(C)C[C@@H]1CN=C(N)N1C[C@@H]1CCCN1C[C@H](C)N1C[C@@H](Cc2ccccc2)N(CCCC2CCCC2)C1=N	-	-	-	33.6	-	-
CCN(CC)C(=O)N1CCC(NC(=O)Cc2ccccc2)CC1	-	-	-	-	26.3	-
COc1ccc(OC)c(S(=O)(=O)N2CCN(C34CC5CC(CC(C5)C3)C4)CC2)c1	-	-	-	47.8	-	-
SMILES	M1 PAM	M1 PAM parental	M1 ag	CHRM1 antagonist	CHO-K1 Ca antag	M1 ag parental
CCn1nc(C)c(NC(=O)Nc2cccc(Cl)c2Cl)c1C	-	-	-	-	-	-
OC(c1ccc(F)c(F)c1)c1nc(-c2ccc3c(c2)OCO3)cs1 (stereo not drawn)	-	-	-	-	-	-
OCCN1CCN(c2ncnc3c2ncn3[C@H]2CN(Cc3cccnc3)C[C@@H](CO)O2)CC1	-	-	-	-	27	-
CCOc1ccccc1N1CCN(C(=S)NC(=O)C23CC4CC(CC(C4)C2)C3)CC1	-	-	-	-	-	-
Cc1ccc(CCNC(=O)c2ccc(CS(=O)(=O)Cc3ccc(F)cc3)o2)cc1	-	-	-	-	-	-
CCCNC(=O)C1(C)CCN(Cc2ccc3ccccc3c2Br)C1 (stereo not drawn)	-	-	-	-	-	-
CCOc1ccc(CNS(=O)(=O)c2cccs2)cc1OCC	-	-	-	-	-	-
CCN(CC)CCNC(=O)c1cc(S(=O)(=O)N2CCc3ccccc32)cn1C	-	-	-	-	-	-
Cc1ccc(-c2nn(-c3ccccc3)cc2C(=O)Nc2cccc(S(=O)(=O)NC3=NCCC3)c2)cc1	-	-	-	-	34	-
Cn1c(=O)c2ncn(CC(=O)Nc3cccc(-c4nc5ccccc5s4)c3)c2n(C)c1=O	-	-	-	-	-	-
Cc1cc(C)nc(NCCCc2ccccc2)n1	-	-	-	-	-	-
Cc1ccc(OCC(=O)Nc2ccncc2)c(C)c1	-	-	-	-	29.1	-
NS(=O)(=O)c1ccc(CNC(=O)c2sccc2-c2ccccc2)cc1	-	-	-	-	-	-
COc1ccc(NC(=O)c2oc3ccc(S(=O)(=O)N4CCC5(CC4)OCCO5)cc3c2C)cc1	-	-	-	34	-	-
O=C(NC(Nc1nc2ccc([N+](=O)[O-])cc2s1)(C(F)(F)F)C(F)(F)F)c1ccccc1Cl	-	-	-	-	28	-
CC1CCCN(CCCNC(=O)c2ccc3c(c2)N(Cc2ccc(F)cc2)C(=O)c2ccccc2S3=O)C1 (stereo not drawn)	-	-	-	42	-	-
C[C@H](CO)N1C[C@H](C)[C@@H](CN(C)Cc2ccccc2)Oc2c(NC(=O)c3ccncc3)cccc2C1=O	-	-	-	-	-	-
CCOc1ccc(C(C)NC(=S)NCc2ccc(F)cc2)cc1 (stereo not drawn)	-	-	-	-	-	22.6
COc1ccc(CNC(=O)COC(=O)[C@H](Cc2ccccc2)NC(=O)c2cccs2)cc1	-	-	-	-	-	-
Cc1ccc(NC(=O)C2(C)CCN2C(=O)Cc2ccc(-c3ccccc3)cc2)cc1 (stereo not drawn)	-	-	19.2	-	-	-
OC(c1ccc(-c2ccccc2)cc1)c1ncc(-c2ccc(F)cc2)[nH]1 (stereo not drawn)	-	-	-	-	-	-
Cn1c(-c2ccc3c(c2)OCO3)cnc1NCc1cccc(Cl)c1	-	-	-	74	-	-
CC1CCCCN1CCNC(=O)CC1Oc2ccccc2NC1=O (stereo not drawn)	-	-	-	36	-	-
O=C(CCc1nc(-c2ccccc2)no1)Nc1cccnc1	-	-	-	-	-	16
Oc1ccccc1N1CCN(C(=S)Nc2ccc(SC(F)F)cc2)CC1	-	-	-	-	-	-
